Measured values from PubChem BioAssay AID743314 (Broad Institute, 2014).
Measured potencies and affinities stand elsewhere. Records with an inconclusive call do not appear.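 How the source made its calls: active means fitted half-maximal concentration no higher than twice the top tested dose, in every repeat run; inconclusive means repeat runs disagree, poor fit, or flat partial inhibition; inactive means the rest.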

These compounds were tested against Endoplasmic reticulum aminopeptidase 1 (Homo sapiens) (UniProt Q9NZ08) (assay: ERAP1 aminopeptidase inhibitors, dose response, biochemical, cherry-pick, set 2, plate reader (AID 743314;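 further: 0% = neutral control wells and -100% = L-leucinethiol positive control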)). Conditions: Recombinant ERAP1, Leu-AMC fluorescence, 60 min; series mostly up to 11 µM; activity change, negative = inhibition: at the top concentration.
Sequence of Endoplasmic reticulum aminopeptidase 1 (Homo sapiens) (Q9NZ08 whole entry, looked up): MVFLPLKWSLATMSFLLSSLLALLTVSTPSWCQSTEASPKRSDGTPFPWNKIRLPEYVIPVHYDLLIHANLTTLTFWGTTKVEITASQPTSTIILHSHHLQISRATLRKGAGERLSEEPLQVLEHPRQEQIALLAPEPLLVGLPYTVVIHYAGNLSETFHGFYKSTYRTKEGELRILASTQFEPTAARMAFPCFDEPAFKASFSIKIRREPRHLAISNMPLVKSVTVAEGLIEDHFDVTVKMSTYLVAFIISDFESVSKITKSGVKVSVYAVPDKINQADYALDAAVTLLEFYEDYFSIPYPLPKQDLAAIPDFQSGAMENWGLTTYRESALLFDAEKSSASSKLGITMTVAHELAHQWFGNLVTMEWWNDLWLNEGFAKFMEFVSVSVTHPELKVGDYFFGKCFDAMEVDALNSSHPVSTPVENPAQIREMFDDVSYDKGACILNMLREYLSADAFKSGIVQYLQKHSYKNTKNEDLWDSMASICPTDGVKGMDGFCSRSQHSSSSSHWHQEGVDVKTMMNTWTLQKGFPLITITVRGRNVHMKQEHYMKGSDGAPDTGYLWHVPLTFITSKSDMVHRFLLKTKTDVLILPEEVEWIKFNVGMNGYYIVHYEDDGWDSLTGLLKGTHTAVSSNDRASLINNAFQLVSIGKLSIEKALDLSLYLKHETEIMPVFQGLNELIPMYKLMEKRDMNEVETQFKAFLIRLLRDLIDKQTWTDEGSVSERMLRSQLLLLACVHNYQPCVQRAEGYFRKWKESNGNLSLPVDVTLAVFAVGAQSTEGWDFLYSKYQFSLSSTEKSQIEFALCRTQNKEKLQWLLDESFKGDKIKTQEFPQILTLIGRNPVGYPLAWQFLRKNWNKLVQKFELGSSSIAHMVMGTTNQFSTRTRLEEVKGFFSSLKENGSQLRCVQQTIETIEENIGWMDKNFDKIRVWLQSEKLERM

Activity change, negative = inhibition, inactive:
COc1ccc(C#Cc2cccc(-c3nc(C(=O)N4CCN(C)CC4)cc4c3[C@@H](CCO)N(S(=O)C(C)(C)C)C4)c2)cc1OC (stereo partly drawn) 37.6%
CN1CCN(S(=O)(=O)c2cccc(C(=O)N(C)CC(=O)Nc3ccc(F)c(F)c3F)c2)CC1 3.77%
N#Cc1ccc(-c2ccc([C@H]3[C@H](CO)N4C(=O)CN(C(=O)C5CC5)C[C@@H]34)cc2)cc1 22.1%
CSc1cccc(NC(=O)CCCNC(=O)c2ccc(Cl)cc2)c1 9.95%
C[C@@H]1CN([C@@H](C)CO)C(=O)Cc2cc(NC(=O)Nc3cccc4ccccc34)ccc2O[C@H]1CN(C)Cc1ccc(C(=O)O)cc1 17.1%
C[C@@H]1CN([C@@H](C)CO)C(=O)c2cccc(NC(=O)Nc3ccc(C(F)(F)F)cc3)c2O[C@H]1CN(C)C 29%
CCN1CCN(c2ccc(S(=O)(=O)N3CCCCC3)cc2NC(=O)c2ccccc2)CC1 -6.46%
CC(=O)Oc1cc2oc(=O)cc(C)c2cc1Cl 264%
COc1ccc(CN(C)C[C@H]2OCCCC[C@@H](C)Oc3ccc(NS(=O)(=O)c4cccs4)cc3C(=O)N([C@H](C)CO)C[C@@H]2C)cc1 42.7%
O=C(CSc1nc2ccccc2c(=O)n1-c1ccccc1)NCC1CCCO1 (stereo not drawn) -4.58%
Cc1[nH]c2ccccc2c1C(=O)CN1C(=O)C(=O)N(Cc2ccco2)C1=O -9.8%
COc1ccccc1-c1cn(CC[C@H]2CC[C@H](NS(=O)(=O)c3ccccc3C)[C@@H](CO)O2)nn1 20.2%
COc1ccc(NC(=O)Nc2ccc3c(c2)C(=O)N([C@@H](C)CO)C[C@@H](C)[C@H](CN(C)Cc2ccc(C(=O)O)cc2)OCCCC[C@H](C)O3)cc1 57%
Cc1cc(C)cc(N2CC(c3nc4ccccc4n3C)CC2=O)c1 (stereo not drawn) -5.2%
Cc1ccc(Cl)cc1NC(=O)CCC(=O)O 17%
COc1ccc(CN(C)C[C@@H]2OCCCC[C@H](C)Oc3ccc(NS(=O)(=O)c4cccs4)cc3C(=O)N([C@H](C)CO)C[C@@H]2C)cc1 48.1%
C[C@@H]1CN([C@H](C)CO)C(=O)Cc2cc(NC(=O)Nc3cccc4ccccc34)ccc2O[C@H]1CN(C)Cc1ccc(C(=O)O)cc1 18.3%
CNC[C@H]1Oc2c(NC(=O)Nc3ccc(F)cc3)cccc2C(=O)N([C@@H](C)CO)C[C@@H]1C 40%
C[C@H](CO)N1C[C@H](C)[C@H](CN(C)Cc2ccc(C(=O)O)cc2)Oc2c(NC(=O)Nc3ccccc3)cccc2C1=O 59.2%
C[C@H](CO)N1C[C@H](C)[C@H](CN(C)C)OCCCC[C@H](C)Oc2ccc(NS(=O)(=O)c3ccc(Cl)cc3)cc2C1=O 32.6%
CCOc1ccccc1N1CCN(C(=O)C2=CC=CN3CCS(=O)(=O)N=C23)CC1 -12.7%
CC(Nc1ccc(F)cc1)=[N+](C)CCNS(=O)(=O)c1ccc(Cl)cc1 -9.26%
O=C(c1ccc(F)cc1)N1CC2(C1)[C@H](c1ccccc1)[C@@H](CO)N2Cc1ccccn1 19.7%
C[C@@H]1CN([C@@H](C)CO)C(=O)c2cc(NS(=O)(=O)c3ccc(Cl)cc3)ccc2O[C@@H](C)CCCCO[C@H]1CN(C)C 37.5% [at 5.6 µM]
O=C(Cc1ccccn1)N1CC(=O)N2[C@@H](CO)[C@H](c3ccc(C#CC4CCCC4)cc3)[C@@H]2C1 30.6%
COc1ccccc1CN1CC[C@@H]2[C@H](CO)Nc3ccc(-c4cccc(C(=O)N(C)C)c4)cc3[C@@H]21 41.8% [at 10 µM]
CCOC(=O)c1c(NC(=O)COC(=O)CCNS(=O)(=O)c2ccccc2)sc(C(=O)NC)c1C -4.58%
CCOc1ccccc1OCCCC(=O)Nc1ccc(S(=O)(=O)Nc2cc(C)nc(C)n2)cc1 9.91%
CC(=O)Oc1ccc(-c2cc3c(OC(C)=O)cc(OC(C)=O)cc3oc2=O)cc1 13.7% [at 2.6 µM]
COc1cccc(-c2ccc([C@H]3[C@H]4CN(C(=O)c5cccnc5)CC(=O)N4[C@H]3CO)cc2)c1 23.7%
N#Cc1ccccc1OCC(=O)OCC(=O)c1ccc2c(c1)NC(=O)CO2 -8.39%
CCOC(=O)c1nnn(CC(=O)Nc2ccccc2)c1C(=O)OCC -2.98%
Cc1noc(C)c1NC(=O)N(C)C[C@@H]1Oc2c(NC(=O)Nc3ccc(F)cc3)cccc2C(=O)N([C@H](C)CO)C[C@H]1C 45.2%
Cc1ccc(NC(=O)C2CCN(C(=O)c3cccs3)CC2)c(C)c1 -4.73%
C[C@@H]1CN([C@@H](C)CO)C(=O)c2cccc(NC(=O)c3cnccn3)c2O[C@H]1CN(C)Cc1ccc(Cl)c(Cl)c1 17.8%
CCN(CC)C(=O)c1ncn(C)c1C(=O)N(CC)CC 5.06%
CCCNC(=O)C[C@@H]1CC[C@@H]2[C@H](COC[C@H](O)CN2C(=O)Nc2cccc(Cl)c2)O1 47.7%
C[C@H](NC(=O)C[C@H]1CC[C@H]2[C@@H](COC[C@H](O)CN2C(=O)Nc2ccccc2)O1)c1ccccc1 46.1%
